Measured values from PubChem BioAssay (EPA / NIEHS).
Activity calls are given as the source filed them. The calls were made as follows: active = hit-call score of the fitted dose curve at least 0.9, where 1 is the maximum; inactive = score below 0.9.

Experiment: ATG_FoxO_CIS: Attagene CIS-FACTORIAL HepG2 Assay for human Forkhead box O (FoxO) (AID 2282943)
Conditions: HepG2 Attagene cis-reporter, FoxO element, mRNA; actives raise or lower the signal
Method in brief: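 Values reflect reporter mRNA induction or loss in HepG2 cells 24 h post-dosing, fitted bidirectionally with DMSO as negative control and baseline. Detection used RT-PCR and fluorescence capillary electrophoresis.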

| SMILES | outcome |
| --- | --- |
| CC1(C)S[C@@H]2[C@H](NC(=O)[C@H](N)c3ccccc3)C(=O)N2[C@H]1C(=O)O | inactive |
| CCC(C)(CCC(C)C)C(=O)O (configuration not stated) | inactive |
| Cc1cc(C)c(S(=O)(=O)O)cc1N=Nc1cc(S(=O)(=O)O)c2ccccc2c1O | inactive |
| CCCc1c(OCCCCc2nn[nH]n2)ccc(C(C)=O)c1O | inactive |
| Clc1ccccn1 | inactive |
| c1cc(N(CC2CO2)CC2CO2)ccc1Cc1ccc(N(CC2CO2)CC2CO2)cc1 (configuration not stated) | inactive |
| CCCCCCOC(=O)CCCCCCCC(=O)OCCCCCC | inactive |
| CC1=NN(c2cc(Cl)c(S(=O)(=O)O)cc2Cl)C(=O)C1N=Nc1ccc(S(=O)(=O)O)cc1 (configuration not stated) | inactive |
| O=C(O)Cc1c[nH]c2ccccc12 | inactive |
| CCCCCCCCCCC1CO1 (configuration not stated) | inactive |
| NCc1ccccc1 | inactive |
| O=[N+]([O-])c1ccc2nc[nH]c2c1 | inactive |
| CCCCn1cc[n+](C)c1 | inactive |
| CC(C)CC(=O)O | inactive |
| C[Si](C)(C)O[Si](C)(C)O[Si](C)(C)C | inactive |
| Cc1cc(O)cc(C)c1Cl | inactive |
| CC(C)n1c(/C=C/[C@@H](O)C[C@@H](O)CC(=O)O)c(-c2ccc(F)cc2)c2ccccc21 | inactive |
| CC1=C(CC=O)C(C)(C)CCC1 | inactive |
| CC(O)(P(=O)(O)O)P(=O)(O)O | inactive |
| Cc1cccnc1 | inactive |

| SMILES | outcome |
| --- | --- |
| Cc1ccccc1S(N)(=O)=O | inactive |
| C=C(C)C(=O)OCC1CCCO1 (configuration not stated) | inactive |
| OCCOCCOCCOCCOCCO | inactive |
| C1=CCC=C1 | inactive |
| CC(C)CC(=O)CC(C)CC(C)C (configuration not stated) | inactive |
| CCCOCCC | inactive |
| CN(C)CCC(c1ccc(Cl)cc1)c1ccccn1 (configuration not stated) | inactive |
| CN(C)CCCN1c2ccccc2CCc2ccc(Cl)cc21 | inactive |
| CC/C=C\CC1=C(C)CCC1=O | inactive |
| C[C@H]1C[C@H]2[C@@H]3CCC4=CC(=O)C=C[C@]4(C)[C@@]3(F)[C@@H](O)C[C@]2(C)[C@@]1(O)C(=O)CO | inactive |
| COC(OC)C(C)c1ccccc1 (configuration not stated) | inactive |
| F[B-](F)(F)F | inactive |
| COCCCN | inactive |
| CC1=CCCC(C)(C)C12CCC(C)O2 (configuration not stated) | inactive |
| CC(=O)c1nccs1 | inactive |
| COc1ccccc1OCC(O)CO (configuration not stated) | inactive |
| OCCN(CCO)c1cccc(Cl)c1 | inactive |
| O=C(O)c1nc(Cl)c(Cl)c(Cl)c1Cl | inactive |
| CC=CC(=O)O | inactive |

Experiment: ATG_GATA_CIS: Attagene CIS-FACTORIAL HepG2 Assay for human GATA Binding Protein (AID 2282944)
Conditions: HepG2 GATA cis-element reporter, Attagene multiplex mRNA; actives raise or lower the signal
Method in brief: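 Reporter transcripts from a GATA cis-regulated unit, among multiplexed reporters in transfected HepG2 cells, were measured by RT-PCR with capillary electrophoresis after 24 h dosing. Induction or loss scored relative to DMSO.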

| SMILES | outcome |
| --- | --- |
| CC1(C)S[C@@H]2[C@H](NC(=O)[C@H](N)c3ccccc3)C(=O)N2[C@H]1C(=O)O | inactive |
| CCC(C)(CCC(C)C)C(=O)O (configuration not stated) | inactive |
| Cc1cc(C)c(S(=O)(=O)O)cc1N=Nc1cc(S(=O)(=O)O)c2ccccc2c1O | inactive |
| CCCc1c(OCCCCc2nn[nH]n2)ccc(C(C)=O)c1O | inactive |
| Clc1ccccn1 | inactive |
| c1cc(N(CC2CO2)CC2CO2)ccc1Cc1ccc(N(CC2CO2)CC2CO2)cc1 (configuration not stated) | inactive |
| CCCCCCOC(=O)CCCCCCCC(=O)OCCCCCC | inactive |
| CC1=NN(c2cc(Cl)c(S(=O)(=O)O)cc2Cl)C(=O)C1N=Nc1ccc(S(=O)(=O)O)cc1 (configuration not stated) | inactive |
| O=C(O)Cc1c[nH]c2ccccc12 | inactive |
| CCCCCCCCCCC1CO1 (configuration not stated) | inactive |
| NCc1ccccc1 | inactive |
| O=[N+]([O-])c1ccc2nc[nH]c2c1 | inactive |
| CCCCn1cc[n+](C)c1 | inactive |
| CC(C)CC(=O)O | inactive |
| C[Si](C)(C)O[Si](C)(C)O[Si](C)(C)C | inactive |
| Cc1cc(O)cc(C)c1Cl | inactive |
| CC(C)n1c(/C=C/[C@@H](O)C[C@@H](O)CC(=O)O)c(-c2ccc(F)cc2)c2ccccc21 | inactive |
| CC1=C(CC=O)C(C)(C)CCC1 | inactive |
| CC(O)(P(=O)(O)O)P(=O)(O)O | inactive |
| Cc1cccnc1 | inactive |

| SMILES | outcome |
| --- | --- |
| Cc1ccccc1S(N)(=O)=O | inactive |
| C=C(C)C(=O)OCC1CCCO1 (configuration not stated) | inactive |
| OCCOCCOCCOCCOCCO | inactive |
| C1=CCC=C1 | inactive |
| CC(C)CC(=O)CC(C)CC(C)C (configuration not stated) | inactive |
| CCCOCCC | inactive |
| CN(C)CCC(c1ccc(Cl)cc1)c1ccccn1 (configuration not stated) | inactive |
| CN(C)CCCN1c2ccccc2CCc2ccc(Cl)cc21 | inactive |
| CC/C=C\CC1=C(C)CCC1=O | inactive |
| C[C@H]1C[C@H]2[C@@H]3CCC4=CC(=O)C=C[C@]4(C)[C@@]3(F)[C@@H](O)C[C@]2(C)[C@@]1(O)C(=O)CO | inactive |
| COC(OC)C(C)c1ccccc1 (configuration not stated) | inactive |
| F[B-](F)(F)F | inactive |
| COCCCN | inactive |
| CC1=CCCC(C)(C)C12CCC(C)O2 (configuration not stated) | inactive |
| CC(=O)c1nccs1 | inactive |
| COc1ccccc1OCC(O)CO (configuration not stated) | inactive |
| OCCN(CCO)c1cccc(Cl)c1 | inactive |
| O=C(O)c1nc(Cl)c(Cl)c(Cl)c1Cl | inactive |
| CC=CC(=O)O | inactive |

Experiment: ATG_GLI_CIS: Attagene CIS-FACTORIAL HepG2 Assay for human Zinc Finger Protein GLI1 (AID 2282945)
Conditions: HepG2, Attagene cis-factorial reporter mRNA, GLI element; actives raise or lower the signal
Method in brief: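 HepG2 cells transiently transfected with cis-promoter multiplexed reporter units report endogenous transcription factor activity. After 24 h chemical exposure, reporter mRNA was quantified by RT-PCR, 6-FAM labelling, HpaI digestion and capillary electrophoresis, with bidirectional fitting against DMSO.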

| SMILES | outcome | AC50 |
| --- | --- | --- |
| CC1(C)S[C@@H]2[C@H](NC(=O)[C@H](N)c3ccccc3)C(=O)N2[C@H]1C(=O)O | inactive |  |
| CCC(C)(CCC(C)C)C(=O)O (configuration not stated) | inactive |  |
| Cc1cc(C)c(S(=O)(=O)O)cc1N=Nc1cc(S(=O)(=O)O)c2ccccc2c1O | inactive |  |
| CCCc1c(OCCCCc2nn[nH]n2)ccc(C(C)=O)c1O | inactive |  |
| Clc1ccccn1 | inactive |  |
| c1cc(N(CC2CO2)CC2CO2)ccc1Cc1ccc(N(CC2CO2)CC2CO2)cc1 (configuration not stated) |  | 26.4 µM (active) |
| CCCCCCOC(=O)CCCCCCCC(=O)OCCCCCC | inactive |  |
| CC1=NN(c2cc(Cl)c(S(=O)(=O)O)cc2Cl)C(=O)C1N=Nc1ccc(S(=O)(=O)O)cc1 (configuration not stated) | inactive |  |
| O=C(O)Cc1c[nH]c2ccccc12 | inactive |  |
| CCCCCCCCCCC1CO1 (configuration not stated) |  | 159 µM (active) |
| NCc1ccccc1 | inactive |  |
| O=[N+]([O-])c1ccc2nc[nH]c2c1 | inactive |  |
| CCCCn1cc[n+](C)c1 | inactive |  |
| CC(C)CC(=O)O | inactive |  |
| C[Si](C)(C)O[Si](C)(C)O[Si](C)(C)C | inactive |  |
| Cc1cc(O)cc(C)c1Cl | inactive |  |
| CC(C)n1c(/C=C/[C@@H](O)C[C@@H](O)CC(=O)O)c(-c2ccc(F)cc2)c2ccccc21 | inactive |  |
| CC1=C(CC=O)C(C)(C)CCC1 | inactive |  |
| CC(O)(P(=O)(O)O)P(=O)(O)O | inactive |  |
| Cc1cccnc1 | inactive |  |

| SMILES | outcome | AC50 |
| --- | --- | --- |
| Cc1ccccc1S(N)(=O)=O | inactive |  |
| C=C(C)C(=O)OCC1CCCO1 (configuration not stated) | inactive |  |
| OCCOCCOCCOCCOCCO | inactive |  |
| C1=CCC=C1 | inactive |  |
| CC(C)CC(=O)CC(C)CC(C)C (configuration not stated) | inactive |  |
| CCCOCCC | inactive |  |
| CN(C)CCC(c1ccc(Cl)cc1)c1ccccn1 (configuration not stated) | inactive |  |
| CN(C)CCCN1c2ccccc2CCc2ccc(Cl)cc21 | inactive |  |
| CC/C=C\CC1=C(C)CCC1=O | inactive |  |
| C[C@H]1C[C@H]2[C@@H]3CCC4=CC(=O)C=C[C@]4(C)[C@@]3(F)[C@@H](O)C[C@]2(C)[C@@]1(O)C(=O)CO | inactive |  |
| COC(OC)C(C)c1ccccc1 (configuration not stated) | inactive |  |
| F[B-](F)(F)F | inactive |  |
| COCCCN | inactive |  |
| CC1=CCCC(C)(C)C12CCC(C)O2 (configuration not stated) | inactive |  |
| CC(=O)c1nccs1 | inactive |  |
| COc1ccccc1OCC(O)CO (configuration not stated) | inactive |  |
| OCCN(CCO)c1cccc(Cl)c1 | inactive |  |
| O=C(O)c1nc(Cl)c(Cl)c(Cl)c1Cl | inactive |  |
| CC=CC(=O)O | inactive |  |
